Reference: PubChem BioAssay (Tox21)
Records with an inconclusive call do not appear. Activity calls are given as the source filed them. Calls come from the whole dose curve; as a rule, active = well fitted curve in the direction sought with a large enough effect in the repeat runs; inconclusive = weak or mixed curves; inactive = no such curve, though single readings can be large; an effect the other way counts as inactive or inconclusive.

Columns and labels:
[1] = Caspase-3/7 induction in HepG2 cells by small molecules, qHTS assay (AID 1346978); note: % is set by controls: 0 for no effect and ±100 for the full control effect; nearly all actives have a fitted effect of over 15% in size
In short: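 Caspase-3/7 induction was measured by Caspase-Glo 3/7 luminescence (30 min, room temperature) after a 17 hr compound exposure of wild-type HepG2 cells seeded at 2,000 per well and pre-incubated 5 hr.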

[2] = Caspase-3/7 induction in CHO-K1 cells by small molecules, qHTS cell viability counter screen (AID 1346979); note: % is set by controls: 0 for no effect and ±100 for the full control effect; nearly all actives have a fitted effect of over 35% in size
In short: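 Following a 5hr settling period, CHO-K1 cells at 1,500 per well received DMSO-dissolved compounds. Cell viability was quantified 16hr later by CellTiter-Fluor fluorescence, measured after 1hr with reagent at 37C.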

[3] = Caspase-3/7 induction in CHO-K1 cells by small molecules, qHTS assay (AID 1346980); note: % is set by controls: 0 for no effect and ±100 for the full control effect; nearly all actives have a fitted effect of over 15% in size
In short: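 Luminescent Caspase-Glo 3/7 read (30min, room temperature) quantified apoptosis induction. Cells were wild-type CHO-K1, treated with compound for 17hr at 37 C and 5% CO2.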

[4] = biological target: Nuclear receptor subfamily 1 group I member 2 (Homo sapiens) (UniProt O75469); experiment: Human pregnane X receptor (PXR) small molecule agonists, qHTS assay (AID 1346982); note: nearly all actives have a fitted effect of over 35% in size; note: potency is the fitted concentration of half-maximal effect; for activation: % is set by controls: 0 for no effect and ±100 for the full control effect
In short: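 Agonist mode: luminescence from ONE-Glo after 24 h compound exposure at 37C in HepG2 cells carrying hPXR-responsive CYP3A4 luciferase, plated in charcoal-stripped serum medium 5 h beforehand.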

[5] = biological target: Cytochrome P450 2D6 (Homo sapiens) (UniProt P10635); experiment: Cytochrome P450 Family 2 Subfamily D Member 6 (CYP2D6) small molecule antagonists: luciferase reporter qHTS assay (AID 1671196); note: nearly all actives have a fitted effect of over 50% in size; note: potency is the fitted concentration of half-maximal effect
In short: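 CYP2D6 activity was followed as luminescence from its luciferin product after a 1 h NADPH-driven reaction at room temperature. Enzyme-substrate mix and compound were pre-incubated for 10 min, and the signal was read 20 min after adding detection reagent.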

[6] = biological target: Cytochrome P450 2C19 (Homo sapiens) (UniProt P33261); experiment: Cytochrome P450 Family 2 Subfamily C Member 19 (CYP2C19) small molecule antagonists: luciferase reporter qHTS assay (AID 1671197); note: nearly all actives have a fitted effect of over 65% in size; note: potency is the fitted concentration of half-maximal effect
In short: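 Enzyme-substrate mix with proluciferin substrate (P450-Glo CYP2C19 system) preincubated with compounds 10 min at room temperature; NADPH regeneration solution added, 37C for 1 h; detection reagent stops reaction, luminescence read after 20 min. Ketoconazole positive control.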

[7] = Caspase-3/7 induction in HepG2 cells by small molecules, qHTS cell viability counter screen (AID 1346981); note: series mostly up to about 92 µM; % is set by controls: 0 for no effect and ±100 for the full control effect; nearly all actives have a fitted effect of over 30% in size
In short: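 CellTiter-Fluor fluorescence measured viability in the same wells used for Caspase-Glo 3/7. HepG2 (wild type) at 2,000 cells/well were pre-incubated 5 hr, dosed, and given reagent at 16 hr, with 1 hr further at 37C.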

[8] = biological target: Nuclear receptor subfamily 1 group I member 2 (Rattus norvegicus) (UniProt Q9R1A7); experiment: Rat pregnane X receptor (rPXR) activation by small molecules, qHTS assay (AID 1346983); details: rPXR luciferase reporter cells, One-Glo luminescence, 24 h; max activation: active compounds read high; note: nearly all actives have a fitted effect of over 20% in size; note: potency is the fitted concentration of half-maximal effect; for max activation: % is set by controls: 0 for no effect and ±100 for the full control effect
In short: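 Luminescent readout (One-Glo luciferase, 30 min room temperature) followed 24 hr compound treatment at 37 C of rPXR cells plated 2,000 per well and preincubated 5hr; qHTS format with compounds delivered in DMSO.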

[9] = biological target: Nuclear receptor subfamily 1 group I member 2 (Homo sapiens) (UniProt O75469); experiment: CYP3A4 induction through human pregnane X receptor (PXR) by small molecules, qHTS assay (AID 1346984); note: potency is the fitted concentration of half-maximal effect; nearly all actives have a fitted effect of over 40% in size
In short: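 Read-out is luminescence after One-Glo addition, following a 3 hr, 37C incubation with Luciferin-IPA CYP3A4 substrate (3uM final). Before that, compounds were on DPX-2 cells (HepG2 co-transfected with PXR element plus CYP3A4-promoter luciferase) for 24 hr at 37C.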

[10] = biological target: Nuclear receptor subfamily 1 group I member 2 (Homo sapiens) (UniProt O75469); experiment: Human pregnane X receptor (PXR) activation by small molecules, qHTS assay (AID 1346985); note: potency is the fitted concentration of half-maximal effect; nearly all actives have a fitted effect of over 40% in size
In short: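 DPX-2 cells (HepG2 co-transfected with a PXR response element and a CYP3A4-promoter luciferase construct) were seeded at 2,000 per well, rested 5 hr at 37C, then exposed to DMSO-dissolved compounds for 24 hr. Activation was read as luciferase luminescence.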

Cytochrome P450 2C19 (Homo sapiens), sequence (P33261 whole entry, looked up): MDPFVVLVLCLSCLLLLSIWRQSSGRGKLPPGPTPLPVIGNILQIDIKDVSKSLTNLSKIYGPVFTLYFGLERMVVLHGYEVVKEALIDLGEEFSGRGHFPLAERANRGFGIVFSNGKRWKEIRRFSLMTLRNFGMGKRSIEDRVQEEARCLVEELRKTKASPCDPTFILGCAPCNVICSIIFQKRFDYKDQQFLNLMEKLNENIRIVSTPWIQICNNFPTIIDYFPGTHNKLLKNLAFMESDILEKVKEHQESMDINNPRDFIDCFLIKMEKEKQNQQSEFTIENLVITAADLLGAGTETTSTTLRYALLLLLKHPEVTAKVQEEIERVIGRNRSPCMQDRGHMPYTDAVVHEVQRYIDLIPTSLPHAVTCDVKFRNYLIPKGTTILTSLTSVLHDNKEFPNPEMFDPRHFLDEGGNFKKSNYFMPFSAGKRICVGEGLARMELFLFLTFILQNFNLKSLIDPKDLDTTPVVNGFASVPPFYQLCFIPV
Cytochrome P450 2D6 (Homo sapiens), sequence (P10635 whole entry, looked up): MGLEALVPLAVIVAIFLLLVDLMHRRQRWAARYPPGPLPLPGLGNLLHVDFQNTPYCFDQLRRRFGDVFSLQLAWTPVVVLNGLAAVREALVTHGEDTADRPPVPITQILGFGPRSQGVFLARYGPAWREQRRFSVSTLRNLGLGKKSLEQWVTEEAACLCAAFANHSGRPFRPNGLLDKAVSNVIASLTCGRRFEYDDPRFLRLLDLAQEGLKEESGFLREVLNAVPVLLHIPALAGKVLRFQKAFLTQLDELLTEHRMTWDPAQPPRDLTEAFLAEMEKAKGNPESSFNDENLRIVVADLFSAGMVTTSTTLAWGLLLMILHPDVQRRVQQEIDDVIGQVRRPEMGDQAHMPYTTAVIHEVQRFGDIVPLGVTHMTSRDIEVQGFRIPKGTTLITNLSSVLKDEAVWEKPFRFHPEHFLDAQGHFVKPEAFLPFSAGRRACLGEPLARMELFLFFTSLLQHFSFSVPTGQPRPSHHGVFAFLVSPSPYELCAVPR
Nuclear receptor subfamily 1 group I member 2 (Homo sapiens), sequence (O75469 whole entry, looked up): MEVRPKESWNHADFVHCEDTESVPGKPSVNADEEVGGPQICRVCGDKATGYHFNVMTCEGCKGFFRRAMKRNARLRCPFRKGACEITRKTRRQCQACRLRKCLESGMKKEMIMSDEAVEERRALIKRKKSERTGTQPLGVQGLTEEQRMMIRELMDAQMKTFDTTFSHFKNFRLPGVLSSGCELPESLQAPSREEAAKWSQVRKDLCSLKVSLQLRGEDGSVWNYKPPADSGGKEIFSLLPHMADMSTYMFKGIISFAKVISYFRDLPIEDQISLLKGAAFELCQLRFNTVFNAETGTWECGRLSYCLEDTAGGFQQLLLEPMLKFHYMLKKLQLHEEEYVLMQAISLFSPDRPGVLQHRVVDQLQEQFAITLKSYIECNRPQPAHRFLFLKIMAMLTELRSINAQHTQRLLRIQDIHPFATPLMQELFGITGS
Nuclear receptor subfamily 1 group I member 2 (Rattus norvegicus), sequence (Q9R1A7 whole entry, looked up): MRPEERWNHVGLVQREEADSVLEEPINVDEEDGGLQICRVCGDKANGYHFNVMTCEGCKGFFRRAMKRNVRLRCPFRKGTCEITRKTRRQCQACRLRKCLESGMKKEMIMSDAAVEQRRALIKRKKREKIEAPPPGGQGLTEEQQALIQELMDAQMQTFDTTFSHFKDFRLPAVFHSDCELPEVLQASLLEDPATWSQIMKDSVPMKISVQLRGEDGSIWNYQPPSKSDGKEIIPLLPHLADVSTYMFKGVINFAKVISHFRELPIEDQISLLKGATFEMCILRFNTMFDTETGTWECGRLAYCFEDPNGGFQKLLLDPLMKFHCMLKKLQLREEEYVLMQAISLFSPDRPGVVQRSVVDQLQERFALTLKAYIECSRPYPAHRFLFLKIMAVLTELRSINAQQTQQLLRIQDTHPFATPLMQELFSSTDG

CN(C)CCOC(c1ccccc1)c1ccc(Br)cc1 (centres undefined)
active: Potency [5] 1.55 µM | Potency [6] 13.8 µM
inactive: Potency [1] | Potency [2] | Potency [3] | Potency [4]

CCOC(=O)COC(=O)c1cc(Oc2ccc(C(F)(F)F)cc2Cl)ccc1[N+](=O)[O-]
active: Potency [4] 30.6 µM | Potency [5] 15.9 µM | Potency [6] 11.2 µM
inactive: Potency [1] | Potency [3] | Potency [7]

C=C(C)C(=O)OCCOCC
inactive: Potency [1] | Potency [3] | Potency [7] | Potency [4]
active: Potency [5] 31.9 µM | Potency [6] 80 µM

CC(C)(COC(=O)c1ccccc1)COC(=O)c1ccccc1
active: Potency [6] 20 µM
inactive: Potency [1] | Potency [3] | Potency [7] | Potency [4] | Potency [5]

O=CC1CC=CCC1 (centres undefined)
inactive: Potency [1] | Potency [3] | Potency [7] | Potency [4] | Potency [6]
active: Potency [5] 55.9 µM

O=C(Cl)c1cc(C(=O)Cl)cc(C(=O)Cl)c1
inactive: Potency [1] | Potency [3] | Potency [7] | Potency [6]
active: Potency [4] 54.5 µM

CN(C)c1ccc(CCO)cc1
inactive: Potency [1] | Potency [3] | Potency [7] | Potency [4]
active: Potency [6] 28.1 µM

COc1cc(Cl)ccc1Oc1ccc(Cl)cc1Cl
inactive: Potency [1] | Potency [3] | Potency [7] | Potency [5]
active: Potency [4] 26.5 µM

COc1ccc2cccc(CCNC(C)=O)c2c1
active: Potency [6] 34.7 µM
inactive: Potency [1] | Potency [3] | Potency [7] | Potency [4] | Potency [5]

CC1CCC(=O)C1=O (centres undefined)
inactive: Potency [1] | Potency [3] | Potency [7] | Potency [4] | Potency [5] | Potency [6]

C[C@H]1C[C@H]2[C@@H]3CCC4=CC(=O)C=C[C@]4(C)[C@@]3(Cl)[C@@H](O)C[C@]2(C)[C@@]1(O)C(=O)CO
inactive: Potency [1] | Potency [3] | Potency [7]
active: Potency [8] 5.62 µM | Potency [9] 15.8 µM | Potency [10] 11.2 µM | Potency [5] 30.9 µM

O=C(NCC1CN(c2ccc(N3CCOCC3=O)cc2)C(=O)O1)c1ccc(Cl)s1 (centres undefined)
inactive: Potency [1] | Potency [3] | Potency [7] | Potency [4] | Potency [5] | Potency [6]

CCCCCCCCCCCCCCCCOS(=O)(=O)O
inactive: Potency [1] | Potency [3] | Potency [7] | Potency [4] | Potency [6]

CN1C[C@H]2c3ccccc3Oc3ccc(Cl)cc3[C@@H]2C1
inactive: Potency [1] | Potency [3] | Potency [7] | Potency [4]
active: Potency [5] 0.11 µM

CC(C)(C)OCC1CO1 (centres undefined)
inactive: Potency [1] | Potency [3] | Potency [7] | Potency [4] | Potency [5] | Potency [6]

C/C=C(/C(=C/C)c1ccc(OC(C)=O)cc1)c1ccc(OC(C)=O)cc1
active: Potency [6] 17.4 µM
inactive: Potency [1] | Potency [3] | Potency [7] | Potency [4] | Potency [5]

CN(C)CCCN1c2ccccc2Sc2ccccc21
inactive: Potency [1] | Potency [3] | Potency [7] | max activation [8] -2.41%

COc1cc(Cl)c(OC)cc1N
active: Potency [4] 48.6 µM | Potency [5] 63.3 µM | Potency [6] 22.4 µM
inactive: Potency [1] | Potency [3] | Potency [7]

O=C(O)c1ccco1
inactive: Potency [1] | Potency [3] | Potency [7] | Potency [4] | Potency [5] | Potency [6]

CC[N+]1(CC)CCC(=C(c2ccccc2)c2ccccc2)C1C (centres undefined)
active: Potency [5] 1.74 µM
inactive: Potency [1] | Potency [3] | Potency [7] | Potency [4] | Potency [6]

ClCCOCCOCCCl
inactive: Potency [1] | Potency [3] | Potency [7] | Potency [4] | Potency [5]

Nc1cccc([N+](=O)[O-])c1
inactive: Potency [1] | Potency [3] | Potency [7] | Potency [4] | Potency [5]
active: Potency [6] 69.5 µM

CCO[C@H](Cc1ccc(OCCc2ccc(OS(C)(=O)=O)cc2)cc1)C(=O)O
inactive: Potency [1] | Potency [3] | Potency [7] | Potency [4] | Potency [5] | Potency [6]

CCCCOC(=O)CCCCCCCC(=O)OCCCC
active: Potency [6] 35.6 µM
inactive: Potency [1] | Potency [3] | Potency [7] | Potency [4] | Potency [5]

CCCCC(CC)CN1C(=O)C2C3C=CC(C3)C2C1=O (centres undefined)
inactive: Potency [1] | Potency [3] | Potency [7]
active: Potency [4] 27.3 µM | Potency [5] 31.7 µM | Potency [6] 3.56 µM

CCOC(=O)C(F)(F)F
active: Potency [5] 35.6 µM
inactive: Potency [1] | Potency [3] | Potency [7] | Potency [4]

O=C(Nc1ccc(S(=O)(=O)N2CCOCC2)cc1)c1cc(Cl)ccc1NS(=O)(=O)c1ccc(Cl)s1
active: Potency [4] 9.44 µM | Potency [6] 38.9 µM
inactive: Potency [1] | Potency [3] | Potency [7] | Potency [5]

OCCNCc1ccccc1
active: Potency [5] 35.6 µM
inactive: Potency [1] | Potency [3] | Potency [7] | Potency [4]
